Some of the results follow. The hit rate among all sequences tested is not known here.
Target: furin, P09958
Assay: furin cleavage Z-score vs untreated control; higher = more cleavage, active = 3.5 or more, inactive = 1 or less, 8 variable residues between constant flanks
Summary of the method: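 Furin-free reactions served as the baseline for the cleavage Z-score, which is the log read count lowess-adjusted and scaled by median absolute deviation. Counts came from released DNA, adapter-tagged by PCR and sequenced. Purified furin had cut 8-mer peptides fused to a cDNA oligonucleotide on magnetic beads during 7.5, 15 or 30 min at 1:10 enzyme:substrate.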
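Also: purified furin at 1:10 enzyme:substrate in 50 mM HEPES pH 7.5.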

Sequence of furin, P09958 (P09958 whole entry): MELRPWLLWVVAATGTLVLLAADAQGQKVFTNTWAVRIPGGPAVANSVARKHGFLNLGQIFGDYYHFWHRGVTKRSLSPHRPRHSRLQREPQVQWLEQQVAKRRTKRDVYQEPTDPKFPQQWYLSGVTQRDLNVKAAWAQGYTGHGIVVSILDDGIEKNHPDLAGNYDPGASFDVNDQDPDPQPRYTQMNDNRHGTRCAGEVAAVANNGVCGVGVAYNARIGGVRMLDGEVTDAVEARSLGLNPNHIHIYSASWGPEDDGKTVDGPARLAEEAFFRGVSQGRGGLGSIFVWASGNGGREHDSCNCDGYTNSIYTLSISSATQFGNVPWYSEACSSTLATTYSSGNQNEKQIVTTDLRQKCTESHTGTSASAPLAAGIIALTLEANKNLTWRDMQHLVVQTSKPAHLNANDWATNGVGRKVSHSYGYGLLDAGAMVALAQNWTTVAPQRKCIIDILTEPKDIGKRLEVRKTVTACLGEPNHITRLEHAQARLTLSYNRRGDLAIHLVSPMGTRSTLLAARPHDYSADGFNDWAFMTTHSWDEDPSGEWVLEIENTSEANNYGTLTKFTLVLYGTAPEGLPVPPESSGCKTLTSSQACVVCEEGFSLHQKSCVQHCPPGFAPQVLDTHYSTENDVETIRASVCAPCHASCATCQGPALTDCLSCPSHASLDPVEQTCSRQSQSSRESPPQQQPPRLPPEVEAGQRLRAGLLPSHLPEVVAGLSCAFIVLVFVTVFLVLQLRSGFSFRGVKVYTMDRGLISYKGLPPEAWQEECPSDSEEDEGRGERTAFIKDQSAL

Row | Sequence | furin cleavage Z-score (7.5 min) | furin cleavage Z-score (15 min) | furin cleavage Z-score (30 min)
1 | CALLLLLALPAGNASASA [HC559] | -0.496 (inactive) | -0.0246 (inactive) | -1.1 (inactive)
2 | CATDPCSGSWAGNASASA [HC1851] | -1.13 (inactive) | -1.19 (inactive) | -1.08 (inactive)
3 | CAAILDMIAGAGNASASA [HC332] | 0.577 (inactive) | 0.516 (inactive) | -0.84 (inactive)
4 | CASKAHGIDPAGNASASA [HC795] | -1.17 (inactive) | -1.03 (inactive) | 1.13
5 | CASKSLSKRSAGNASASA [FS-721] | 8.05 (active) | 10.1 (active) | 6.73 (active)
6 | CATVPCSGSWAGNASASA [HC1850] | -0.242 (inactive) | -1.82 (inactive) | -1.24 (inactive)
7 | CARKDRRKKGAGNASASA [FS-2035] | 0.369 (inactive) | 0.879 (inactive) | 1.04
8 | CARKRRGTKGAGNASASA [FS-1959] | 8.4 (active) | 9.53 (active) | 8.24 (active)
9 | CATDALMTGYAGNASASA [HC879] | 0.343 (inactive) | 0.0305 (inactive) | 0.976 (inactive)
10 | CAPPDSDAESAGNASASA [HC1349] | -1.81 (inactive) | -1.84 (inactive) | -0.313 (inactive)
11 | CARKRRGTGYAGNASASA [FS-2565] | 9.5 (active) | 11.3 (active) | 9.57 (active)
12 | CARKRREAESAGNASASA [FS-2972] | 12 (active) | 12.2 (active) | 8.7 (active)
13 | CARHYRPTGYAGNASASA [FS-2682] | -1.08 (inactive) | -0.433 (inactive) | -0.26 (inactive)
14 | CARKRRSIRYAGNASASA [FS-2975] | 8.7 (active) | 10.2 (active) | 9.27 (active)
15 | CARKRRIVSGAGNASASA [FS-2348] | -0.706 (inactive) | 0.0646 (inactive) | -1.35 (inactive)
16 | CAVVCESMSYAGNASASA [HC93] | 1.27 | 1.17 | 0.112 (inactive)
17 | CAGLPVCQDHAGNASASA [HC934] | -1.12 (inactive) | -0.715 (inactive) | -0.789 (inactive)
18 | CAMEECSQHVAGNASASA [HC1770] | 0.37 (inactive) | -0.816 (inactive) | 0.885 (inactive)
19 | CAGLAGAAIGAGNASASA [HC1077] | 0.0949 (inactive) | -0.583 (inactive) | -1.05 (inactive)
20 | CATTPCSGSRAGNASASA [HC1933] | -1.1 (inactive) | 1.02 | 0.7 (inactive)
21 | CAEWVVCCSMAGNASASA [HC2128] | -0.594 (inactive) | 0.0553 (inactive) | 0.122 (inactive)
22 | CARKRRTGFGAGNASASA [FS-2978] | -1.31 (inactive) | 1.08 | 1.25

Row | Sequence | furin cleavage Z-score (7.5 min) | furin cleavage Z-score (15 min) | furin cleavage Z-score (30 min)
23 | CARKHPDATYAGNASASA [HC454] | -0.794 (inactive) | -0.15 (inactive) | -3 (inactive)
24 | CARKRRTATYAGNASASA [FS-2977] | 4.55 (active) | 6.85 (active) | 6.75 (active)
25 | CARKRRCSLSAGNASASA [FS-1829] | 4.81 (active) | 7.32 (active) | 6.54 (active)
26 | CARKRRGGPSAGNASASA [FS-2564] | 3.55 (active) | 5.66 (active) | 4.4 (active)
27 | CANKRRGGTAAGNASASA [WN5] | -0.513 (inactive) | -0.365 (inactive) | 0.516 (inactive)
28 | CATDVVCCSMAGNASASA [HC2118] | 1.2 | 0.0514 (inactive) | -0.681 (inactive)
29 | CAFIPVENLEAGNASASA [HC758] | -2.14 (inactive) | -0.887 (inactive) | -1.28 (inactive)
30 | CAMEECSVHLAGNASASA [HC1730] | -0.159 (inactive) | -0.406 (inactive) | 0.608 (inactive)
31 | CARQGRSGQKAGNASASA [FS-2063] | -0.381 (inactive) | 0.885 (inactive) | -0.813 (inactive)
32 | CAMDYRGRRKAGNASASA [FS-1544] | -0.964 (inactive) | -0.642 (inactive) | 0.39 (inactive)
33 | CAEPRRSRRKAGNASASA [FS-23] | 3.35 | 6.04 (active) | 5.36 (active)
34 | CAEPLRKKKKAGNASASA [FS-1320] | -0.899 (inactive) | -0.615 (inactive) | -0.879 (inactive)
35 | CACRRRRRRKAGNASASA [FS-583] | 7.53 (active) | 8.14 (active) | 6.13 (active)
36 | CAEPHRRRRKAGNASASA [FS-415] | 4.43 (active) | 5.99 (active) | 6.78 (active)
37 | CARRRRKQRKAGNASASA [FS-2791] | 2.34 | 4.43 (active) | 4.61 (active)
38 | CAVYHGAGTRAGNASASA [HC701] | -1.21 (inactive) | -0.779 (inactive) | -0.813 (inactive)
39 | CALLMCAVHPAGNASASA [HC598] | -0.584 (inactive) | -1.05 (inactive) | -0.438 (inactive)
40 | CALERRSVYTAGNASASA [FS-1986] | -0.7 (inactive) | 0.537 (inactive) | -0.997 (inactive)
41 | CAKTPCSGSWAGNASASA [HC1834] | -1.42 (inactive) | -1.89 (inactive) | -1.1 (inactive)
42 | CAQREVPCHRAGNASASA [HC2442] | 1.83 | 1.74 | 0.0102 (inactive)
43 | CALMRRRRRKAGNASASA [FS-1599] | 8.11 (active) | 10.6 (active) | 8.59 (active)
44 | CAWTVYHGAGAGNASASA [HC700] | -0.0993 (inactive) | 1.58 | 1.31

— the supplement of paper PMC3545927
